Laboratory results reported in PubChem BioAssay AID2551 (National Center for Advancing Translational Sciences (NCATS), 2010).
Hit rate of the full screen: of about 310,000 compounds, about 17,000 (5.5%) were called active. Entries that show only a call come without a potency. Another 11% or so got no clear call; they are omitted. The sample as a whole holds a higher share of actives than the screen did. A number with no mark means an inactive call. Calls follow the shape of the dose curve; as a rule, active = well fitted inhibition curve with a large enough effect; inconclusive = small, poorly fitted or top-dose-only effect, or effect the other way; inactive = no such curve, though single readings can be large or run the other way.

What follows are molecules tested against Nuclear receptor ROR-gamma (Mus musculus) (UniProt P51450) (assay: qHTS for inhibitors of ROR gamma transcriptional activity). Conditions: Drosophila S2 Gal4-RORgamma UAS-luciferase reporter, 20 h; series mostly up to 53.6 µM.
Summary of the method: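 In this cell-based reporter format, copper sulfate (700 uM final) drives Gal4–ROR gamma fusion expression from a metallothionein promoter in Drosophila Schneider cells; compounds preincubated 1 hr, reporter read after 20 hr at ambient temperature.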
Also: nearly all actives have a fitted effect of over 60% in size.
Potency is read from the fitted curve at half-maximal effect.

Chain of Nuclear receptor ROR-gamma (Mus musculus) (P51450 whole entry, looked up, the tested form may be a part): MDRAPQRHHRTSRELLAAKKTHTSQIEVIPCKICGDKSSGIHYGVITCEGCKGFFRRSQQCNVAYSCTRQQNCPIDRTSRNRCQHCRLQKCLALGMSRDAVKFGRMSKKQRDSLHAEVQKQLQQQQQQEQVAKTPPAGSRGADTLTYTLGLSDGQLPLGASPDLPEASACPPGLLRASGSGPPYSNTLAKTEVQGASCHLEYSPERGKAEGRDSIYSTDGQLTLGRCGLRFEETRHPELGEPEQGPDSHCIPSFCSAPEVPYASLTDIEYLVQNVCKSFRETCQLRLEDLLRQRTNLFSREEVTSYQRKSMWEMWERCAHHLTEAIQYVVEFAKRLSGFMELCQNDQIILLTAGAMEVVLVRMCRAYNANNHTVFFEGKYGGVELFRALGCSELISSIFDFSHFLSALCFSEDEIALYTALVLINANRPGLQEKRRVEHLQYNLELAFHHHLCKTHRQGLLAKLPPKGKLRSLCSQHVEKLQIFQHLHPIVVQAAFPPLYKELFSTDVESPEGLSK

Row | Structure (SMILES) | activity change, negative = inhibition | Potency
1 | Cc1ccc2cc(C#N)c(NCCNC(=S)NCCCN3CCOCC3)nc2c1 |  | inactive
2 | CCn1c(=O)cc(O)c2ccccc21 |  | inactive
3 | CCc1cccc(CC)c1NC(=S)Nc1ccc2cn[nH]c2c1 |  | inactive
4 | C/C(=N\NC(=O)c1ccoc1C)c1ccccc1O |  | 158 nM (active)
5 | O=S(=O)(c1ccc(F)cc1)N1CCN=C1SCc1cccc(F)c1 |  | inactive
6 | CCOC(=O)c1ccc(NC(=O)c2cc(=O)[nH]c3ccccc23)cc1 |  | inactive
7 | O=C(OCC(=O)N1CCN(C(=O)c2ccco2)CC1)c1cccc(O)c1 |  | inactive
8 | CCCCC(C(=O)OCC(=O)c1ccc(OC)cc1)N1C(=O)c2ccccc2C1=O (centres undefined) |  | inactive
9 | CSCc1nnc(NC(=O)c2ccc(S(=O)(=O)N3CCCCC3C)cc2)o1 (centres undefined) |  | 1000 nM (active)
10 | NNC(=O)c1nnn(-c2nonc2N)c1CN1CCCC1 |  | inactive
11 | CC1(C)Cc2nc3sc4c(SCC(=O)NC(c5ccccc5)c5ccccc5)ncnc4c3cc2CO1 |  | inactive
12 | CC(=O)NC(Cc1c[nH]c2ccccc12)C(=O)NCCc1ccccc1 (centres undefined) | 6.43% [at 1.91 µM] | 
13 | O=C(C1CCCN(S(=O)(=O)c2ccccc2)C1)N1CCN(c2ccc(F)cc2)CC1 (centres undefined) |  | inactive
14 | CCC1CCCCN1C(=S)Nc1ccc(S(=O)(=O)Nc2ncccn2)cc1 (centres undefined) |  | inactive
15 | O=C(Nc1nnc(-c2ccc(F)cc2)s1)c1c(F)cccc1Cl |  | inactive
16 | COc1cc(NC(=O)CSc2ccc(-c3cccnc3)nn2)cc(OC)c1 |  | inactive
17 | CCOC(=O)c1c(-c2ccccc2)oc2ccc(OCC(N)=O)cc12 |  | inactive
18 | O=C(CO/N=C/c1ccccc1OC(F)F)NC1CCCC1 |  | inactive
19 | O=C(COc1ccc(Br)cc1F)NC1CCN(Cc2ccccc2)CC1 |  | inactive
20 | CC(NC(=O)C(=O)N/N=C/c1ccc(Cl)cc1)c1ccccc1 (centres undefined) |  | inactive
21 | O=C(NC1CCCCC1)c1cc([N+](=O)[O-])ccc1N1CCOCC1 |  | inactive
22 | CSc1ccccc1NC(=O)c1ccc2c(c1)CCN2S(C)(=O)=O |  | inactive
23 | OC(CNC1CCCC1)COc1ccc(F)cc1 (centres undefined) |  | inactive
24 | CC(C)=C(NC(=O)c1ccccc1)C(=O)N/N=C(\C)c1ccccc1O |  | 891 nM (active)
25 | COc1cc(S(=O)(=O)N2CCN=C2c2ccccc2)ccc1Cl |  | inactive
26 | CC(=O)Nc1ccc(C(=O)Nc2nc(-c3cc(C)n(Cc4ccccc4)c3C)cs2)cc1 | 3.29% [at 10 µM] | 
27 | C=CCc1ccccc1OCC(O)CN1CCN(CCO)CC1 (centres undefined) |  | inactive
28 | O=C(Nc1nnc(-c2ccco2)o1)c1ccc(S(=O)(=O)N2CCOCC2)cc1 |  | 1780 nM (active)
29 | COc1ccccc1NC(=O)CCN1CCN(c2ccc(Cl)cc2)CC1 |  | inactive
